Results reported in PubChem BioAssay AID1159580 (chemical genetic matrix, 2015).
The campaign covered roughly 5,500 compounds. About 2,000 (36%) were called active. Roughly 18% stayed inconclusive and do not appear here. The list shows a part of the results. A number with no mark means an inactive call. No stated cut-off is given here; in the data, active means normalized growth mostly below about 0.91 (no sharp cut-off); inconclusive means no clear call, values can overlap the other calls; inactive means mostly above about 0.92.

Test: chemical genetic growth profiling, strain panel (AID 1159580);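 further: tested at 20 µM; growth read once vehicle control cultures reached saturation at 30 °C; 1 = growth at the plate median or of vehicle wells; lower values mean less growth of the strain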
Conditions: S. cerevisiae deletion strains, growth OD
[1] = locus YAL013W, strain DEP1, active compounds read low
[2] = locus YDR150W, strain NUM1, active compounds read low
[3] = locus YMR263W, strain SAP30, active compounds read low
[4] = locus YMR307W, strain GAS1, active compounds read low
[5] = locus YNL153C, strain GIM3, active compounds read low

COc1ccc(-n2c(SCc3ccc(Br)cc3)nnc2-c2ccco2)cc1
normalized growth [1]: 0.972 | normalized growth (locus YBR229C, strain ROT2, active compounds read low): 1 | normalized growth (locus YDL101C, strain DUN1, active compounds read low): 1 | normalized growth [2]: 0.962 | normalized growth (locus YEL061C, strain CIN8, active compounds read low): 1.01 | normalized growth (locus YGR078C, strain PAC10, active compounds read low): 0.987 | normalized growth (locus YGR229C, strain SMI1, active compounds read low): 0.978 | normalized growth (locus YHR030C, strain SLT2, active compounds read low): 0.79 | normalized growth (locus YHR087W, strain rtc3, active compounds read low): 0.996 | normalized growth (locus YJL187C, strain SWE1, active compounds read low): 1.01 | normalized growth (locus YJR043C, strain POL32, active compounds read low): 0.98 | normalized growth (locus YJR075W, strain HOC1, active compounds read low): 0.969 | normalized growth (locus YLR039C, strain RIC1, active compounds read low): 0.803 | normalized growth (locus YLR058C, strain SHM2 (second series), active compounds read low): 0.989 | normalized growth (locus YLR085C, strain ARP6, active compounds read low): 0.947 | normalized growth (locus YLR262C, strain YPT6, active compounds read low): 0.803 (active) | normalized growth (locus YML094W, strain GIM5, active compounds read low): 0.993 | normalized growth (locus YMR219W, strain ESC1, active compounds read low): 0.993 | normalized growth [3]: 0.989 | normalized growth [4]: 0.893 | normalized growth [5]: 0.996 | normalized growth (locus YNL298W, strain CLA4 (second series), active compounds read low): 0.917 | normalized growth (locus YNL322C, strain KRE1, active compounds read low): 0.984 | normalized growth (locus YNR030W, strain Alg12, active compounds read low): 0.966 | normalized growth (locus YOL006C, strain TOP1, active compounds read low): 0.889 | normalized growth (locus YPL055C, strain LGE1, active compounds read low): 0.976 | normalized growth (locus YPL241C, strain CIN2, active compounds read low): 0.986 | normalized growth (locus YPR135W, strain CTF4, active compounds read low): 0.844

Cn1cnc2c(NC3CCCC3)ncnc21
normalized growth [1]: 0.992 | normalized growth (locus YAL040C, strain CLN3, active compounds read low): 0.993 | normalized growth (locus YCL061C, strain MRC1 (second series), active compounds read low): 1 | normalized growth [2]: 0.999 | normalized growth (locus YDR363W, strain ESC2, active compounds read low): 1 | normalized growth (locus YER002W, strain NOP16, active compounds read low): 1.01 | normalized growth [3]: 1 | normalized growth [4]: 0.989 | normalized growth (locus YNL128W, strain TEP1, active compounds read low): 1 | normalized growth [5]: 1.02 | normalized growth (locus YNL175C, strain NOP13, active compounds read low): 1.04 | normalized growth (locus YNL197C, strain WHI3, active compounds read low): 1 | normalized growth (locus YNL224C, strain SQS1, active compounds read low): 0.997 | normalized growth (locus YOR083W, strain WHI5 (second series), active compounds read low): 0.984
